Data reported in PubChem BioAssay (NCI).
The panel holds about 79,000 compounds, 15% with a hit somewhere; the sample as a whole holds those more often. Values without a mark were called inactive. Active and inactive are the calls of the source. No stated cut-off is given here; in the data, active means growth inhibition above about 70%; inactive means the rest.

Key:
[1] = NCI Yeast Anticancer Drug Screen. Data for the rad50 strain (AID 155);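 further: 0% = growth of vehicle-only cultures of the same strain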; settings: S. cerevisiae rad50 strain growth inhibition; at 50.0 µM; stronger effect = higher value
In short: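 Cells are treated with compound, grown, and their growth is then scored against vehicle-only cultures of the same repair-deficient yeast strain.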

[2] = NCI Yeast Anticancer Drug Screen. Data for the mec2-1 strain (AID 157); settings: S. cerevisiae mec2-1 strain, at 50.0 µM, stronger effect = higher value
In short: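 Readout is yeast growth inhibition, normalised to vehicle-treated controls, in the mec2-1 strain exposed to compound.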

[3] = NCI Yeast Anticancer Drug Screen. Data for the sgs1 mgt1 strain (AID 161);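 further: 0% = growth of cultures given vehicle only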; settings: S. cerevisiae sgs1 mgt1 strain, at 50.0 µM, stronger effect = higher value
In short: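 Growth of a repair-deficient yeast mutant was monitored after compound treatment and expressed as inhibition relative to vehicle-treated cultures.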

[4] = NCI Yeast Anticancer Drug Screen. Data for the cln2 rad14 strain (AID 165);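 further: 0% = growth equal to vehicle treated cultures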; settings: S. cerevisiae cln2 rad14 strain, at 50.0 µM, stronger effect = higher value
In short: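 Relative to vehicle controls, growth inhibition of compound-treated cln2 rad14 yeast was recorded.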

[5] = NCI Yeast Anticancer Drug Screen. Data for the bub3 strain (AID 167); settings: S. cerevisiae bub3 mutant strain, at 50.0 µM, stronger effect = higher value
In short: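 Part of a panel of yeast mutants defective in DNA damage repair or cell cycle regulation. Each strain is grown with compound, and inhibition is calculated relative to solvent-treated cultures.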

[6] = NCI Yeast Anticancer Drug Screen. Data for the mlh1 rad18 strain (AID 175); settings: S. cerevisiae mlh1 rad18 strain growth inhibition; at 50.0 µM; stronger effect = higher value
In short: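 Test agents were incubated with a yeast strain of defined genotype (DNA damage repair defect). Inhibition of growth was derived by comparison with vehicle-exposed cultures.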

SMILES	growth inhibition [1]	growth inhibition [2]	growth inhibition [3]	growth inhibition [4]	growth inhibition [5]	growth inhibition [6]
C/C1=C/C(C)CC(C)OC(=O)C(C)NC(=O)C(Cc2ccc(O)c(I)c2)N(C)C(=O)C(C)NC(=O)C(C)C1 (stereo unspecified)	92.8% (active)	93.7% (active)	52.4%	90.7% (active)	92.8% (active)	91.2% (active)
Cn1c(=O)oc2cc([N+](=O)[O-])c(Cl)cc21	-2.9%	4.25%	-0.85%	-1.35%	-6.6%	6.75%
C=COC(=O)c1ccccc1O	-32.7%	-34%	-22.3%	3.8%	-36.8%	-5.55%
CCn1cnc2c(=O)n(C)c(=O)n(C)c21	-31.8%	-17.9%	4%	-36%	-0.55%	-0.95%
COc1ccc(Cc2ccc3c(c2)OCO3)cc1C	-12.1%	-14.2%	9.7%	-9.55%	6.45%	-3.95%
Cc1ccc(S(=O)(=O)/C=C(\I)c2ccc([N+](=O)[O-])cc2)cc1	98.8% (active)	99.2% (active)	99.3% (active)	98.8% (active)	98.9% (active)	99.1% (active)
Cc1cc(C)c(C#[N+][O-])c(C)c1C#[N+][O-]	5.9%	8.1%	-5.8%	13.7%	-1.1%	15.4%
CCCNc1ccc2c(c1)C(=O)c1ccccc1-2	-3.5%	-1.1%	-0.15%	-6.2%	-0.65%	-1.8%
C/C=C/C=C/C=N\O	16.6%	3.1%	-6.65%	-2.8%	-1.45%	6.8%
CCCC(=O)c1ccc(=O)n(C)c1	18.2%	9.8%	-4.4%	-2.1%	14.4%	17.9%
NNC(=O)Cc1ccc2ccccc2c1	12.3%	-32.1%	4.45%	-7.05%	4.6%	12%
CCOc1cc2c(cc1O)C(O)C[C@@H]1[C@@H]2CC[C@]2(C)[C@@H](O)CC[C@@H]12 (stereo partly specified)	14.8%	-7.9%	22.7%	11.9%	24.2%	25.1%
COc1ccc(N2C(=O)C3c4[nH]c5cccc(C)c5c4C4CCC(C(C)(C)C)CC4C3C2=O)cc1 (stereo unspecified)	8.75%	-21.1%	-5.75%	-10.6%	2.8%	6%
Cc1ccc(NC(=O)CCCC(=O)C(C#N)c2nc3ccccc3s2)cc1C (stereo unspecified)	10.9%	14.6%	-9.8%	0.7%	-7.35%	15.1%
CC(N)C(O)C(C)C(=O)O (stereo unspecified)	20.8%	9.5%	41.8%	44.5%	35%	7.35%
Cn1ccc(=S)c2ccccc21	18.2%	1.25%	9.6%	-56.1%	-2.15%	19.5%
C(=C\P(c1ccccc1)c1ccccc1)/P(/C=C/P(c1ccccc1)c1ccccc1)c1ccccc1	-18.4%	-14.8%	-42.1%	8.15%	-18.9%	-28.1%
C[n+]1cccc2cc(Br)ccc21	-5.3%	-8.6%	-13.2%	9.7%	11.6%	-15.5%
COC(=O)C(Cc1nc2ccccc2[nH]c1=O)C(=O)C(=O)Nc1ccc([N+](=O)[O-])cc1[N+](=O)[O-] (stereo unspecified)	7.25%	22.7%	4.45%	0.2%	18.1%	13.1%
Brc1ccc2c(c1)C1(c3cc(Br)ccc3-2)c2cc(Br)ccc2-c2ccc(Br)cc21	2.45%	-5.9%	-13.7%	22.7%	5.25%	3.95%
O=C(O)c1ccccc1P(=O)(O)c1ccccc1	-13%	-10.3%	-6.7%	5.35%	-6.85%	-31.2%

SMILES	growth inhibition [1]	growth inhibition [2]	growth inhibition [3]	growth inhibition [4]	growth inhibition [5]	growth inhibition [6]
C[C@@H]1C[C@H]2[C@@H]3CCC4=CC(=O)C=C[C@]4(C)[C@@]3(F)[C@@H](O)C[C@]2(C)[C@@]1(O)C(=O)CO	11.8%	-22.3%	-16.2%	3.45%	-5.1%	28.1%
CN(C)P1(=O)N(c2ccc(Cl)cc2)P(=O)(N(C)C)N1c1ccc(Cl)cc1 (stereo unspecified)	-14.2%	-35.6%	-13.1%	2%	-25%	-13.3%
NNC(=O)C(CC(C(=O)NN)C(=O)NN)C(=O)NN	47.5%	-1.5%	5.25%	-22.5%	13.9%	29.7%
c1ccc2nc(N3CCCC3)c(N3CCCC3)nc2c1	-8.75%	-12.6%	-10.7%	-21.4%	57.8%	-4.85%
Cc1cccc(Cl)c1NC(=O)COc1ccc(Cl)cc1	5.75%	5.75%	38.2%	1.65%	30.9%	26.2%
Nc1ccccc1C(=O)CCc1c[nH]c2ccccc12	5.05%	9.05%	7.6%	-42.4%	-12.1%	12.3%
O=S1OCC#CCOS(=O)OCC#CCO1 (stereo unspecified)	-7.1%	-23.8%	-7.5%	-6.2%	-3.7%	7.7%
OCc1ccc(Cl)cc1Cl	6.55%	-0.25%	-11.4%	10.3%	-51.1%	-27.9%
C/C=C(\C)c1cc(=O)c2c(C)cc3c(c2o1)C(=O)c1c(OC)cccc1C3=O	14.2%	-14.8%	-1.05%	-4.65%	-6.95%	23.9%
CC(=O)Oc1cc2c3ccccc3ccc2c2ccccc12	13%	-9.5%	10.1%	-2.9%	8.85%	0.05%
C(=C\c1cc(CCc2nc3ccccc3[nH]2)[nH]n1)/c1ccccc1	-4.4%	-16.5%	-12.3%	22.6%	-4.25%	-15.2%
N#Cc1nc(CC(=O)c2ccncc2)c(CC(=O)c2ccncc2)nc1C#N	8%	11.9%	35.9%	13.5%	-10.9%	53.1%
BrCCCCCBr	12.4%	6.3%	1.5%	-48.5%	-5.45%	15.6%
CCc1c(N)nc(=O)[nH]c1C(=O)O	-4.9%	-0.2%	10.1%	-26.3%	-26%	-16.6%
COc1ccc(/C=C/C2=CC(=O)CC(/C=C/c3ccc(OC)c(OC)c3)C2)cc1OC (stereo unspecified)	45%	46.5%	28.9%	49.6%	58.6%	43.9%
c1ccc(Sc2cccc3c(-c4ccccc4)c4cccc5c4c(c23)C[S+]5c2ccccc2)cc1 (stereo unspecified)	98.5% (active)	99.1% (active)	99.2% (active)	98.5% (active)	98.6% (active)	98.8% (active)
CC(=O)Nc1ccc(C=O)cc1[N+](=O)[O-]	14.2%	33.3%	4.05%	-12.8%	-0.6%	13.4%
CC1C(c2ccccc2O)c2cc3c(cc2OC1N1CCCC1)OCO3 (stereo unspecified)	45.9%	38.8%	58.5%	59.6%	47.4%	58.3%
O=C1CCC2(c3ccc(Cl)cc3)SCCN12 (stereo unspecified)	5.8%	-20.5%	-6.85%	2.75%	31.8%	-0.15%
O=[N+]([O-])c1cccc(S/N=C/c2ccccc2)c1	98.8% (active)	98.4% (active)	99% (active)	92.3% (active)	98.5% (active)	98.8% (active)
